Compounds without any hit were thinned out: in the full panel of roughly 83,000, 20% have a hit.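 Growth was measured after 48 h exposure to one concentration of compound in 96-well plates. Values under 10 count as active.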 Values without a mark were called inactive. The source made the active and inactive calls.

This test concerns RXF 393 renal. Put plainly: NCI-60 one-dose screen, 48 h (100 = growth as untreated, 0 = no growth, -100 = all killed). As to conditions: 10 µM unless noted.
Regarding `Fc1ccc(COc2ccc(Nc3ncnc4sc5c(c34)CCCC5)cc2)cc1`, the growth is 109%.
In the case of `COc1cc(C2Cc3ncccc3-c3[nH]c(=O)c4cccnc4c32)cc(OC)c1OC` (stereo not drawn) it was 8.5% (active); in that of `O=C(c1ccc(Cl)cc1Cl)N1c2ccccc2Sc2ccccc21`, 70%; in that of `O=C(N/N=C/c1ccc([N+](=O)[O-])cc1)c1ccc2nc(-c3ccc(Cl)cc3)[nH]c2c1`, 31.6%.
In the case of `O=C(NCc1ccccc1O)c1cccc2ccccc12` it was 95.2%.
As for `CC1=C(C(=O)n2c3ccccc3c3ccccc32)C(c2cccc([N+](=O)[O-])c2)C(C(=O)n2c3ccccc3c3ccccc32)=C(C)N1`, the growth is 111%.
In the case of `COc1ccc(/C=C/C(=O)c2ccc(NC(=O)CSc3nnc(-c4cc(-c5ccccc5)nc5ccccc45)n3-c3ccccc3)cc2)cc1`, the growth is 103%.
In the case of `Cn1cc(-c2nc(-c3c[nH]c4ccncc34)cs2)c2cc(Br)ccc21` it was -94.4% (active).
To `C#Cc1cccc(Oc2ccc(NC(=O)CCl)cc2)c1` belongs 62.6% [8.25 µM]; to `CC1(C)CC[C@]2(C(=O)N3CCOCC3)CC[C@]3(C)C(=CC[C@@H]4[C@@]5(C)C/C(=C/c6ccncc6)C(=O)C(C)(C)[C@@H]5CC[C@]43C)[C@@H]2C1`, -36.8% (active); to `CC(C)c1ccc(NC(=O)Nc2ccc(NC(=O)c3ccccc3N)cc2)cc1`, -25.1% (active).
In the case of `Cc1cc(C(=O)Nc2cc(Nc3ncccc3-c3ncnc4nc[nH]c34)ccc2F)cc(C(F)(F)F)c1` it was 100%; in that of `COc1cc2c3c(n(CCCCNCCCn4c5c(c6cc(OC)c(OC)cc6c4=O)C(=O)c4cc6c(cc4-5)OCO6)c(=O)c2cc1OC)-c1cc2c(cc1C3=O)OCO2`, 107%.
For `CNC(=O)c1c(NC(=O)c2ccc(C(C)(C)C)cc2)sc2c(CN(C)C)c(O)ccc12`, the growth was 36.2%.
Consider `CCCCn1sc(=O)n(Cc2ccc(CNC(=O)OCc3ccc4c(Cl)cc(Cl)c(O)c4n3)cc2)c1=O`, for which the growth was 74.3%.
In the case of `O=C1Nc2ccc(F)cc2/C1=N/c1nnc(Sc2ccccc2)s1` it was 110%; in that of `N#Cc1c(N2CCOCC2)nc(=S)[nH]c1-c1ccccc1`, 70.8%; in that of `O=C(CSc1nnc2sc(Nc3cccc(Cl)c3)nn12)c1ccc(F)cc1`, 102%.
For `C=C(CO)[C@@H]1CC[C@]2(COC3CCCCO3)CC[C@]3(C)[C@H](CC[C@@H]4[C@@]5(C)C=C(C=O)C(=O)C(C)(C)[C@@H]5CC[C@]43C)[C@@H]12` (stereo partly drawn), the growth is -86.2% (active).
To `COc1ccc(-c2cc(C(=O)N3N=C(c4ccc(N)cc4)CC3c3ccccc3)c3ccccc3n2)cc1` (stereo not drawn) belongs 51.1%; to `COc1ccc(-c2cc(-c3cc(OC)c(OC)c(OC)c3)c(C#N)c(=O)n2CCCCCC(=O)NO)cc1`, 92.9%; to `Cn1ccnc1C(=O)/C=C/c1ccc(C(=O)Nc2ccc(F)cc2)cc1`, 5.96% (active).
To `C=C1C(=O)O[C@H]2[C@H]1CC/C(COC(=O)NCCCCCCCCNC(=O)OC/C1=C/CC[C@@]3(C)O[C@H]3[C@H]3OC(=O)C(=C)[C@@H]3CC1)=C\CC[C@@]1(C)O[C@@H]21` belongs -83.6% (active); to `C/C(C=O)=C\c1ccc2c(c1)OCO2`, 98.3%.
For the compound `COc1cccc(/C=C/C(=O)c2cc3c(N)c(C(=O)Nc4cccc(Cl)c4C)sc3nc2C)c1`, the growth is -71% (active).
With `COC(=O)/C=C1/SC(=Nc2cccc(Cl)c2)N(CCc2c[nH]c3ccc(O)cc23)C1=O`, the growth was 10.7%.
To `CCC/C(=N\NC(N)=O)C(OC)OC` belongs 102%; to `COc1ccc2cc(Cn3cc[n+](Cc4ccc5ccccc5c4)c3)ccc2c1`, 4.94% (active).
Take `Cn1c(=O)c2c(c3ccccc31)OC(N)=C(C#N)C21C(=O)c2ccccc2C1=O`: the growth is 91%.
With `CN1CCN(c2ccc3c(c2)nc(NNC(=O)c2cnccn2)c2cccn23)CC1`, the growth was 48.6%.
Consider `Cc1cc(C)c(-c2c(O)c(Br)c(-c3c(C)cc(C)c(Br)c3C)c(O)c2Br)c(C)c1Br`, for which the growth is -48.7% (active).
For the compound `CCN(CC)S(=O)(=O)c1ccc(S(=O)(=O)N2CCC[C@@H](C(=O)N3CCN(C(=O)OC(C)(C)C)CC3)C2)cc1`, the growth is 74.4%.
Turning to `O=C1/C=C/[C@@H](O)[C@@H]2C[C@@H](O)C[C@H]2/C=C/CCC[C@H](CCOCc2ccccc2)O1`, the growth was -2.06% (active).

Source of the values: PubChem BioAssay (NCI).
